A short description of experiment [1]: Nuclear factor erythroid 2-related factor 2/antioxidant responsive element (Nrf2/ARE) small molecule agonists: luciferase reporter gene qHTS assay in human keratinocytes (AID 1919969). Further: nearly all actives have a fitted effect of over 35% in size. Further: potency means the concentration at half of the fitted maximal effect.
Experiment [2] addresses Gonadotropin-releasing hormone receptor (Homo sapiens) (UniProt P30968). The experiment can be described thus: Human gonadotropin-releasing hormone receptor (GnRHR) small molecule agonists, calcium flux assay in GnRHR-HEK293 cells (AID 1920063). Further: nearly all actives have a fitted effect of over 35% in size. In outline: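 Intracellular calcium rise is the read-out: engineered human GnRHR HEK293 cells, dye-loaded, are exposed to DMSO-dissolved compounds and fluorescence at Ex/Em 480/540 is tracked for 3 min.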

The target of experiment [3] is KiSS-1 receptor (Homo sapiens) (UniProt Q969F8). The experiment can be described thus: Human kisspeptin (KISS1R) small molecule agonists, calcium flux assay in KISS1R-HEK293 cells (AID 1920064; active means well fitted activation curve with a large enough effect in the repeat runs). In outline: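 Concentration-response testing used 15 concentrations in triplicate on human KISS1R-expressing HEK293 cells. Calcium-dependent fluorescence (Ex/Em 480/540) was followed kinetically for 3 min after compound transfer.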

A short description of experiment [4]: G protein-coupled receptor (GPCR) small molecule agonists, calcium flux assay: HEK293 wild type cell line counter screen (AID 1920065). In outline:
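Fluorescence intensity signals activation. After overnight (18 h) culture and a 1 h calcium dye load at 37 C, compounds are added by pin tool and the plate read at 480/540 nm for 3 min in 1 s steps.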

A short description of experiment [5]: p53 small molecule agonists, cell-based qHTS assay with human liver microsomes (AID 1963577). In outline: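 Compounds act here after metabolic activation: human liver microsomes and NADPH, both at 0.5 mg/mL final, were co-added to p53RE-bla cells. Incubation ran 16 h at 37 C, followed by LiveBLAzer detection.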
The nature of experiment [6]: p53 small molecule agonists, cell-based qHTS assay with rat liver microsomes (AID 1963578). In outline:
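Read-out is beta-lactamase reporter fluorescence (LiveBLAzer, 2 h, room temperature, dark) in p53RE-bla cells treated 16 h at 37 C with compound, rat liver microsomes and NADPH, both 0.5 mg/mL final.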

The nature of experiment [7]: p53 small molecule agonists, cell-based qHTS assay with human liver microsomes: qHTS cell viability counter screen (AID 1963579). Further: nearly all actives have a fitted effect of over 45% in size. In outline:
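Cells carrying the p53 response-element beta-lactamase reporter are treated for 16 h at 37 C with test compounds in the presence of human liver microsomes and NADPH (both 0.5 mg/mL final); ATP-based CellTiter-Glo luminescence then reports viability.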

A short description of experiment [8]: p53 small molecule agonists, cell-based qHTS assay with rat liver microsomes: qHTS cell viability counter screen (AID 1963580). Further: nearly all actives have a fitted effect of over 45% in size. In outline: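 Rat liver microsome (0.5 mg/mL final) and NADPH (0.5 mg/mL final) co-incubation with compounds for 16 h at 37 C on HCT-116 p53RE-bla cells; cytotoxicity taken from intracellular ATP luminescence.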
Experiment [9] in a line: p53 small molecule agonists, cell-based qHTS assay: qHTS cell viability counter screen (AID 1963581). Further: nearly all actives have a fitted effect of over 45% in size. Further: potency means the concentration at half of the fitted maximal effect. In outline:
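Luminescence from CellTiter-Glo, reflecting ATP content, serves as the cytotoxicity measure; it is taken after the 2 h reporter substrate step in HCT-116 p53RE-bla cells dosed for 16 h at 37 C.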

The target in experiment [10] is 5-hydroxytryptamine receptor 2A (Homo sapiens) (UniProt P28223). Put plainly: 5-hydroxytryptamine receptor 2A (HTR2A) small molecule antagonists, cell-based qHTS assay (AID 1963586). Further: nearly all actives have a fitted effect of over 45% in size. Further: potency means the concentration at half of the fitted maximal effect. In outline: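 CHO cells stably expressing human HTR2A were plated for 18 h at 37 C, then loaded with calcium dye for 1 h. Compounds were preincubated 5 min at room temperature before DOI (4 nM solution) was added. Kinetic fluorescence was read for 3 min.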

For experiment [11] the target is unchanged. The experiment can be described thus: 5-hydroxytryptamine receptor 2A (HTR2A) small molecule agonists, cell-based qHTS assay (AID 1963587). Further: nearly all actives have a fitted effect of over 30% in size. In outline: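 Kinetic calcium-flux fluorescence (2 min, 1 sec intervals) after compound addition in agonist mode. HTR2A-CHO cells were cultured 18 h, then dye-loaded 1 h at 37 C.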
Experiment [12] has as its target Muscarinic acetylcholine receptor M1 (Homo sapiens) (UniProt P11229). Put plainly: Cholinergic receptor muscarinic 1 (CHRM1) small molecule antagonists, cell-based qHTS assay (AID 1963588). Further: nearly all actives have a fitted effect of over 40% in size. Further: potency means the concentration at half of the fitted maximal effect. In outline: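 Compounds were tested at 15 concentrations in three independent runs. Dye-loaded CHRM1-CHO cells were exposed 5 min at room temperature before stimulation by acetylcholine added at 50nM. Intracellular calcium was read kinetically on FDSS for 3 min.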

Experiment [13] concerns the target D(2) dopamine receptor (Homo sapiens) (UniProt P14416). The experiment can be described thus: Dopamine D2 receptor (DRD2) small molecule agonists, cell-based qHTS assay (AID 1963594). Further: nearly all actives have a fitted effect of over 35% in size. In outline:
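cAMP accumulation in DRD2-HEK293 cells measured by HTRF after 1 h detection; compounds added 10 min before NKH477 (200nM […]) forskolin-analogue stimulation, 30 min at room temperature, with Ro20-1724 present at 0.1 mM final.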

Experiment [14] addresses Muscarinic acetylcholine receptor M1 (Homo sapiens) (UniProt P11229). The experiment can be described thus: Cholinergic receptor muscarinic 1 (CHRM1) small molecule agonists, cell-based qHTS assay (AID 1963589). Further: nearly all actives have a fitted effect of over 35% in size. In outline:
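Fluorescent calcium dye reports M1 activation in stably transfected CHO cells. Compounds, 15 concentrations, added after 1 h dye loading at 37 C; kinetic reading at 1 sec intervals.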

Experiment [15] in a line: cAMP Responsive Elements (CRE) small molecule antagonists, cell-based qHTS assay (AID 1963591; active means well fitted inhibition curve with a large enough effect in the signal ratio in the repeat runs, not every such curve was filed as active; the % refers to the signal ratio). In outline: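 Stimulation used NKH477 at a final 0.25 uM for 3 h in compound-treated CRE-bla HEK293T cells, seeded 18 h beforehand. Reporter activity was measured with LiveBLAzer B/G FRET substrate after 2 h at room temperature.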
Experiment [16] deals with Beta-2 adrenergic receptor (Homo sapiens) (UniProt P07550). Put plainly: Adrenergic beta2 receptor (ADRB2) small molecule antagonists, cell-based qHTS assay (AID 1963592). Further: series mostly up to about 92 µM; nearly all actives have a fitted effect of over 50% in size. In outline: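 Assay format: CHO-ADRB2 cells, 18-20hr seeding at 37C/5% CO2, then compound plus 1nM isoproterenol agonist mix for 0.5hr RT. Homogeneous time-resolved fluorescence cAMP detection after 1hr, expressed as 665/615 nm ratio.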

Experiment [17] concerns the target D(2) dopamine receptor (Homo sapiens) (UniProt P14416). The experiment can be described thus: Dopamine D2 receptor (DRD2) small molecule antagonists, cell-based qHTS assay (AID 1963595; active means well fitted inhibition curve with a large enough effect in the signal ratio in the repeat runs, with a control signal flat; the % refers to the signal ratio). In outline:
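Antagonism was scored as restored cAMP in HEK293-DRD2 cells. These cells were stimulated with 200 nM NKH477 and 12 nM quinpirole for 30 min at room temperature, in the presence of 0.1 mM Ro20-1724.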

A short description of experiment [18]: p53 small molecule agonists, cell-based qHTS assay (AID 1963582; active means well fitted activation curve with a large enough effect in the signal ratio in the repeat runs, not every such curve was filed as active; the % refers to the signal ratio). In outline: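 After plating, p53RE-bla cells sat 5 h in the incubator; compounds or DMSO vehicle were pinned in; a 16 h incubation at 37 C followed; FRET substrate was added and, 2 h later at RT, fluorescence was measured.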
Experiment [19] can be described thus: cAMP Responsive Elements (CRE) small molecule agonists, cell-based qHTS assay (AID 1963590). In outline: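 Compound exposure lasted 3 h at 37 C/5% CO2 in CRE-bla HEK 293T cells grown in assay medium with 10% dialyzed FBS and 25 mM HEPES. Reporter signal came from LiveBLAzer B/G FRET substrate, 2 h, room temperature.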

Molecules are shown by their SMILES. Records with an inconclusive call do not appear. Calls of active or inactive are those of the source. Unless noted, the call rests on the fitted dose curve.

Sequence of KiSS-1 receptor (Homo sapiens) (Q969F8 whole entry, looked up): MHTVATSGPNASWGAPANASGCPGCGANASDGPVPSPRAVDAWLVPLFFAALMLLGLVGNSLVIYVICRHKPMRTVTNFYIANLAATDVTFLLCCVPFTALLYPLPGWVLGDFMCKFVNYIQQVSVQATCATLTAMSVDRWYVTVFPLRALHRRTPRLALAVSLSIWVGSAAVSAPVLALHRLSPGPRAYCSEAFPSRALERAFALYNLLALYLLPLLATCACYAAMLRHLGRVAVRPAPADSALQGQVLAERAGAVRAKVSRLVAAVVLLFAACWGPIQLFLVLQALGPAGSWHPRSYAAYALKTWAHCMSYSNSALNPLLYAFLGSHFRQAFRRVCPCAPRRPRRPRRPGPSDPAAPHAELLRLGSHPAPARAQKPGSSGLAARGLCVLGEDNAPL
Sequence of D(2) dopamine receptor (Homo sapiens) (P14416 whole entry, looked up): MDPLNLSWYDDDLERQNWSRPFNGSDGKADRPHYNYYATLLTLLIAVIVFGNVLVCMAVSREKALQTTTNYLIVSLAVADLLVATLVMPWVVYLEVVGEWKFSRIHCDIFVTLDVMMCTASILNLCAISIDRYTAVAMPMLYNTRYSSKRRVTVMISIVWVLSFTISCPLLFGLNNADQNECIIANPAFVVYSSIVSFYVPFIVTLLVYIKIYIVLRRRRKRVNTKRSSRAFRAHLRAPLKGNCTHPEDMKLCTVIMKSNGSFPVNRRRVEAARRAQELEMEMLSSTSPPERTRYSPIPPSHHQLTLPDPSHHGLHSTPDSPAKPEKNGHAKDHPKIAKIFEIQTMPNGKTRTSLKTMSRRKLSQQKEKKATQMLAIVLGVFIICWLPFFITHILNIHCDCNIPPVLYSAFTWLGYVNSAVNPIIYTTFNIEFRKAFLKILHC
Sequence of Gonadotropin-releasing hormone receptor (Homo sapiens) (P30968 whole entry, looked up): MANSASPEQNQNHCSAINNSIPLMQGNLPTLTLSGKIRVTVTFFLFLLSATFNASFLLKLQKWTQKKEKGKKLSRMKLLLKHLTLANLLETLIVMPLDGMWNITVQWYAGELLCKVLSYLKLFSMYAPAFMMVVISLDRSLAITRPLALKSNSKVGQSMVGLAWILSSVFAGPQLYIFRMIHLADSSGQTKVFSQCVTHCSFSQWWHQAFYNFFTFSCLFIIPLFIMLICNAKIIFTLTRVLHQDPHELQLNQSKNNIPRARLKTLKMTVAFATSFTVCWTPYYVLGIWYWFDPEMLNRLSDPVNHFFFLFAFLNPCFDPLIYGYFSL
Sequence of Muscarinic acetylcholine receptor M1 (Homo sapiens) (P11229 whole entry, looked up): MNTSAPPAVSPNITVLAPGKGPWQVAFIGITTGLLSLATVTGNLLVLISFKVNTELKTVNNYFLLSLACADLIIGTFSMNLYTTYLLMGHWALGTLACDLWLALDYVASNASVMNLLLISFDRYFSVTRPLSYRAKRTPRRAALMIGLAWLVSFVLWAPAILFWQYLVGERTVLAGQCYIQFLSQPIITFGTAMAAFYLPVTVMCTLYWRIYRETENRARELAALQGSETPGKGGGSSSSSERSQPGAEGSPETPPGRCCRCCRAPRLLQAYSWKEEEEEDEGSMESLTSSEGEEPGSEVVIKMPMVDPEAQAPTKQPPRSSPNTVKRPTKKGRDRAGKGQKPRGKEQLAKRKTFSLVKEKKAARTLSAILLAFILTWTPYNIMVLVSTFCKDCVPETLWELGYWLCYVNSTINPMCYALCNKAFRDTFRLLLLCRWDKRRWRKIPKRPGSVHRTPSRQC
Sequence of Beta-2 adrenergic receptor (Homo sapiens) (P07550 whole entry, looked up): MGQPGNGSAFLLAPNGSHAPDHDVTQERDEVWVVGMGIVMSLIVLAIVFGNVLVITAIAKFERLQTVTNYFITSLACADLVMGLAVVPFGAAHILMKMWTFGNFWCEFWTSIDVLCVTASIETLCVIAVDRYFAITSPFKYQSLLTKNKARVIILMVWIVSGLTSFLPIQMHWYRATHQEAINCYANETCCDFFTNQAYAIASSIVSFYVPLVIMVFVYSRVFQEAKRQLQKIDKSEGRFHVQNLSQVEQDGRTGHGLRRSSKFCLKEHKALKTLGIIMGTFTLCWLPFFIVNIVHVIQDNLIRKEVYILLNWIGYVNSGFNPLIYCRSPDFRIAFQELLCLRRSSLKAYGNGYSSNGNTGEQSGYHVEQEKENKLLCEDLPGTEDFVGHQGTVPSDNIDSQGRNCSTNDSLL
Sequence of 5-hydroxytryptamine receptor 2A (Homo sapiens) (P28223 whole entry, looked up): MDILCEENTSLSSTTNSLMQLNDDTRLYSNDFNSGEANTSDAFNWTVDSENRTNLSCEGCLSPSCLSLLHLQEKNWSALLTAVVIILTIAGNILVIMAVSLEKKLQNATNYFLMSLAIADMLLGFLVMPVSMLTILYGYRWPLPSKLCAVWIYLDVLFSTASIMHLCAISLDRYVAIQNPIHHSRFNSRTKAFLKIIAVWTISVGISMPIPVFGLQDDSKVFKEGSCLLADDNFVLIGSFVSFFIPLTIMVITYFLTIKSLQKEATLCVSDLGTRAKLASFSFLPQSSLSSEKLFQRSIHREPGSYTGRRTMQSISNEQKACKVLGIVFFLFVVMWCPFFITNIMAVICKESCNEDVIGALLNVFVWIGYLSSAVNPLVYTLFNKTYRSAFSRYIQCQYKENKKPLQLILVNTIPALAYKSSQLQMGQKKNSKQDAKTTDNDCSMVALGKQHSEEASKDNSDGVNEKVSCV

For the compound `Nc1cc(Cl)c(O)c(Cl)c1`, the Potency in experiment [1] is 54.5 µM (active). Besides, the Potency result in [2], in [5], in [6], in [7], in experiment [8] and in experiment [9] was “inactive” throughout. Besides, the Potency entry in [10], in experiment [11], in experiment [12] and in experiment [13] was “inactive” in each case. Also, the result in experiment [3] and in experiment [4] was inactive.
In the case of `O=C(CCc1ccc(O)cc1)c1c(O)cc(O)cc1O`, the Potency in experiment [1] is 70.1 µM (active); in experiment [10], 38.4 µM (active). In addition, the Potency result in experiment [2], in experiment [5], in experiment [6], in experiment [7], in experiment [8] and in experiment [9] was “inactive” throughout. Besides, the Potency result in experiment [11], in [12], in [14], in experiment [15], in experiment [16] and in experiment [13] was “inactive” throughout. The Potency result in [17] was “inactive”. Besides, the result in [3] and in experiment [4] was inactive.
`COc1ccc(CN2CCN(C(c3ccc(F)cc3)c3ccc(F)cc3)CC2)c(OC)c1OC`: the Potency result in experiment [1], in experiment [2], in [5], in experiment [6], in experiment [7] and in experiment [8] was “inactive” each time. In addition, the Potency entry in [18], in [11], in [14], in experiment [16] and in [13] was “inactive” each time. Moreover, the result in experiment [3] and in experiment [4] was inactive. Also, the Potency in experiment [9] is 15.8 µM (active); in [12], 2.59 µM (active).
Regarding `C=CCOc1c(Br)cc(C(C)(C)c2cc(Br)c(OCC=C)c(Br)c2)cc1Br`, the Potency result in experiment [1], in experiment [2], in [5], in experiment [6], in experiment [7] and in [8] was “inactive” in each case. Also, the Potency entry in experiment [9], in experiment [10], in experiment [11], in experiment [12], in experiment [19] and in experiment [15] was “inactive” throughout. The Potency result in experiment [16], in [13] and in [17] was “inactive” throughout. Besides, the outcome in experiment [3] and in [4] was inactive.
On to `CCCCCC#CC(=O)OC`, for which the Potency entry in [1], in experiment [2], in experiment [5], in [6], in experiment [7] and in experiment [8] was “inactive” throughout. The Potency entry in experiment [9], in [18], in [10], in experiment [11], in experiment [12] and in [14] was “inactive” throughout. Further, the Potency entry in experiment [19], in [16], in experiment [13] and in experiment [17] was “inactive” throughout. Also, the outcome in [3] and in experiment [4] was inactive.
On to `Cc1ccc(C(=O)c2ccc(CC(=O)O)n2C)cc1`, for which the Potency result in experiment [1], in [2], in [5], in experiment [6], in experiment [7] and in [8] was “inactive” each time. The Potency result in [9], in experiment [18], in [15], in [16], in [13] and in [17] was “inactive” throughout. Moreover, the result in [3] and in experiment [4] was inactive.
In the case of `C[C@H](N)[C@H](O)c1cccc(O)c1`, the Potency entry in experiment [1], in experiment [2], in [5], in [6], in experiment [7] and in experiment [8] was “inactive” throughout. The Potency result in [9], in experiment [18], in [12], in [14], in experiment [15] and in [16] was “inactive” each time. Besides, the Potency result in experiment [13] and in experiment [17] was “inactive” throughout. The result in experiment [3] and in [4] was inactive.

The values are drawn from PubChem BioAssay (Tox21).
